This is a sample that favours compounds with a hit; in the whole collection about 19% have one here.
TDP1 cell CPT = qHTS for Inhibitors of human tyrosyl-DNA phosphodiesterase 1 (TDP1): qHTS in cells in presence of CPT; chicken DT40 Tdp1-/-;hTDP1 cells + 20 nM CPT, ATP luminescence, 48 h; Potency, µM (series often up to 46.2 µM), for the others: at the top dose activity change, negative = growth inhibition, usual class: inhibitors; 420,000 compounds, 12% hits; AID 686979, 2013; further: nearly all actives have a fitted effect of over 55% in size
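Chicken DT40 Tdp1-/- cells stably complemented with human TDP1 were seeded at 400 cells/well in medium containing 20 nM camptothecin, exposed to pin-transferred compounds, and grown at 37 °C for at least 48 hr. Viability was read as ATP luminescence.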
HT1080 IDH1KD tx = qHTS for induction of synthetic lethality in tumor cells producing 2HG: qHTS for the HT-1080-IDH1KD cell line; HT-1080 IDH1 knockdown viability, ATP luminescence, 48 h; 360,000 compounds, 2% hits; Potency, µM (series often up to 46.1 µM), for inactives: at the top dose activity, negative = toxicity, actives largely listed as cytotoxic; AID 686971, 2013;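 further: 0% = DMSO wells and -100% = cell-free medium wells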
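Knockdown cells (IDH1KD HT-1080) received compounds 2 h after plating at 750 cells/well and were kept 48 h at 37 °C in 5% FBS RPMI. A CellTiter-Glo luminescence read gave % activity for curve fitting.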
HT1080NT lethal = qHTS for induction of synthetic lethality in tumor cells producing 2HG: qHTS for the HT-1080-NT fibrosarcoma cell line; HT-1080-NT fibrosarcoma viability, CellTiter-Glo ATP luminescence, 48 h; Potency, µM (top dose mostly 46.1 µM), inactives show at the highest dose activity, negative = less viability, hits mostly cytotoxic; 360,000 compounds, 1.6% hits; AID 686970, 2013;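 further: NT is the 2HG producing partner of a matched IDH1 knockdown line; 0% = DMSO-treated cells and -100% = media-only wells without cells; nearly all actives have a fitted effect of over 55% in size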
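Toxicity toward the 2HG-producing NT line was scored as %Activity, normalised to DMSO and no-cell wells, from CellTiter-Glo luminescence after 48 hours' treatment.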
KB-V1 cytotox = qHTS assay for MDR1-selective chemotherapeutics: Primary screen using the drug-selected MDR subline cells KB-V1; Potency, µM (top dose mostly 46.1 µM), hits mostly cytotoxic; KB-V1 MDR cells viability, CellTiter-Glo, 72 h; AID 1347076, 2019; 400,000 compounds, 3.4% hits; further: nearly all actives have a fitted effect of over 60% in size
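KB-V1, DMEM (no phenol red) + 10% FBS; cpd pin-transferred, titration series; 72 h, 37 degrees C; CellTiter-Glo, luminescence. Data normalized, curve-fit.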
TDP1 cell noCPT = qHTS for Inhibitors of human tyrosyl-DNA phosphodiesterase 1 (TDP1): qHTS in cells in absence of CPT. DT40 Tdp1-/- hTDP1 cells, no CPT, ATP luminescence, 48 h. Potency, µM (top dose mostly 46.2 µM), without a hit: at the top dose activity change, negative = growth inhibition, usual class: inhibitors. 420,000 compounds, 15% hits. AID 686978, 2013; further: nearly all actives have a fitted effect of over 55% in size
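A cellular qHTS used chicken DT40 cells lacking endogenous Tdp1 but carrying stably transfected human TDP1. Compounds were applied without camptothecin, and cell growth kinetics were judged by ATP-dependent luminescence after ≥48 hr.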
KB-3-1 tox = qHTS assay for MDR1-selective chemotherapeutics: Primary screen using the parental adenocarcinoma cell KB-3-1; Potency, µM (top dose mostly 46.1 µM), usual class: cytotoxic; 400,000 compounds, 1.4% hits; KB-3-1 viability, CellTiter-Glo ATP luminescence, 72 h; further: nearly all actives have a fitted effect of over 60% in size
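KB-3-1 parental drug-naive adenocarcinoma cells in DMEM/10% FBS, incubated 72 h at 37 C with pin-transferred compounds across a concentration series. Viability by CellTiter-Glo luminescence; concentration-response curves fitted after normalization.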
Numbers without * were called inactive; i = inactive; ? = inconclusive; / = no result given; [ ] = remark or other dose. The call rests on the fitted dose curve; in most records, active means well fitted curve in the direction sought with a large enough effect; inconclusive means small, poorly fitted or top-dose-only effect, or another doubt; inactive means no such curve, though single readings can be large; an effect the other way counts as inactive or inconclusive. Unless noted, on the % scale 0 is the no-effect control and ±100 the full control effect; potency means the concentration at half of the fitted maximal effect.

SMILES	TDP1 cell CPT	HT1080 IDH1KD tx	HT1080NT lethal	KB-V1 cytotox	TDP1 cell noCPT	KB-3-1 tox
Nc1c(S(=O)(=O)c2cccs2)c2nc3ccccc3nc2n1Cc1ccc2c(c1)OCO2	?	?	?	?	?	i
COc1ccc(CN(C)C(=O)c2cccc(S(=O)(=O)N3CCc4ccccc43)c2)c(OC)c1	21µM*	-12%	-9%[9.24 µM]	?	15µM*	18µM*
CCOC(=O)Nc1ccc2c(c1)Sc1ccccc1N2C(=O)CCN1CCOCC1	-1%	-2%	-10%	i	9%	i
Cc1ccc(CN2C(=O)CCC2(C)c2nnnn2-c2c(C)cccc2C)cc1 (configuration not stated)	18µM*	-16%	6%	?	16µM*	i
N#Cc1ccc(C(=O)Nc2cccc(NC(=O)c3ccco3)c2)c(F)c1	?	-14%	-8%	?	?	i
Cc1ccc(/C=C/C(=O)Nc2ccc([N+](=O)[O-])cc2)o1	?	-18%	1%	i	?	i
O=C(Nc1ccccc1C(F)(F)F)N1CC=C(c2c[nH]c3ccccc23)CC1	21µM*	/	/	i	26µM*	i
CC(C)Cc1cc(C(=O)N2CCCC(CO)(Cc3ccc(F)cc3)C2)no1 (configuration not stated)	?	1%	-6%	i	?	i
CC(=O)Oc1ccc2c(c1)O/C(=C\c1ccncc1)C2=O	?	-9%	3%	i	-23%	i
O=C(Nc1cc(-c2nc3ccccc3o2)ccc1Cl)c1ccc(N2CCCCC2)c([N+](=O)[O-])c1	?	/	/	i	18µM*	i
CC(C)c1cc(C(=O)N2CCCC(N3CCN(c4ccc(F)cc4)CC3)C2)n(C)n1 (configuration not stated)	16µM*	-20%	-2%	i	?	i
COc1ccccc1C1CN(Cc2c(O)cccc2OC)Cc2ccccc2O1 (configuration not stated)	6%[9.04 µM]	/	/	/	-19%	/
Cc1ccc(CNC(=O)CSc2n[nH]c(-c3ccc(F)cc3)n2)cc1	?	/	/	/	16µM*	/
O=C(Nc1c(C(=O)N2CCN(c3ccccc3F)CC2)oc2ccccc12)c1ccccc1F	13µM*	/	/	?	15µM*	i
CCOc1ccc(N(CC(=O)Nc2cccc(Br)c2)S(C)(=O)=O)cc1	?	3%	-1%	?	?	i
N#C/C(=C(/O)COC(=O)COc1cccc(Br)c1)c1nc2ccccc2[nH]1	?	4%	21%	i	-12%	i
Brc1ccccc1-c1nnc(SCc2nc3ccccc3s2)o1	-2%	-7%	-17%	i	?	i
FC(F)(F)c1cccc(NC(=S)NC2CCCC2)c1	?	-13%	-20%	?	?	18µM*

Bioassay records deposited in PubChem BioAssay by National Center for Advancing Translational Sciences (NCATS).
